This passage reports growth results from PubChem BioAssay (NCI).

Test systems include HT29 colon; SNB-75 CNS; SNB-19 CNS; U251 CNS; PC-3 prostate; SK-MEL-5 melanoma; UACC-62 melanoma; LOX IMVI melanoma; SK-MEL-28 melanoma; SK-MEL-2 melanoma; EKVX NSCLC; UO-31 renal; TK-10 renal; ACHN renal; CAKI-1 renal; A498 renal; CCRF-CEM leukemia; MOLT-4 leukemia; SN12C renal.
Common to all, as to assay: NCI-60 one-dose screen, 48 h (100 = growth as untreated, 0 = no growth, -100 = all killed)
What all share (conditions): 10 µM unless noted

Compounds without any hit were thinned out: in the full panel of roughly 83,000, 20% have a hit.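 Assay: single dose, 48 h. Readout: percent growth (0 = no net growth; negative = cell death). Active: <10.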 Unmarked numbers belong to inactive results. Active and inactive are the calls of the source.

Turning to `OB(O)c1ccccc1`, the growth was 101% in the experiment with HT29 colon; 101% with SNB-75 CNS; 114% with SNB-19 CNS; 101% with U251 CNS; 101% in the experiment on PC-3 prostate; 113% with SK-MEL-5 melanoma. Further, the growth was 109% in the experiment on UACC-62 melanoma; 101% in the experiment with LOX IMVI melanoma; 117% with SK-MEL-28 melanoma; 107% in the experiment with SK-MEL-2 melanoma; 108% in the experiment on EKVX NSCLC; 91.3% in the experiment with UO-31 renal. Moreover, the growth in the experiment with TK-10 renal was 105%; with ACHN renal it was 107%; in the experiment with CAKI-1 renal it was 96.5%; in the experiment on A498 renal, 106%; with CCRF-CEM leukemia, 100%; in the experiment on MOLT-4 leukemia, 96.9%.

Turning to `COc1ccc(/C=C/C(=O)N2CCC(O)CC2)cc1OC1CCCC1`, the growth in the experiment with HT29 colon was 102%; in the experiment on SNB-75 CNS, 90.2%; with SNB-19 CNS, 95.7%; in the experiment with U251 CNS, 93%; in the experiment on SK-MEL-5 melanoma, 99.3%; with UACC-62 melanoma, 97.9%. The growth was 95.3% in the experiment on LOX IMVI melanoma; 115% with SK-MEL-28 melanoma; 95% with SN12C renal; 87.8% with UO-31 renal; 102% in the experiment on TK-10 renal; 102% in the experiment on ACHN renal. Also, the growth in the experiment on CAKI-1 renal was 93.1%; with CCRF-CEM leukemia, 119%; in the experiment on MOLT-4 leukemia, 97.6%.

As for `O=[N+]([O-])c1cc2c(cc1Br)C1C(C3C2C(Cl)(Cl)C(Cl)=C(Cl)C3(Cl)Cl)C(Cl)(Cl)C(Cl)=C(Cl)C1(Cl)Cl` (stereo not drawn), the growth in the experiment with HT29 colon was 102%; in the experiment with SNB-75 CNS it was 85.8%; with SNB-19 CNS it was 106%; with PC-3 prostate it was 85.1%; with SK-MEL-5 melanoma it was 102%; in the experiment with UACC-62 melanoma, 87.1%. Further, the growth with LOX IMVI melanoma was 91.9%; in the experiment with SK-MEL-28 melanoma, 102%; in the experiment with SK-MEL-2 melanoma it was 81.2%; in the experiment with SN12C renal it was 98.7%; in the experiment on UO-31 renal, 74.4%; in the experiment on TK-10 renal, 103%. Further, the growth in the experiment on ACHN renal is 102%; with CAKI-1 renal, 91.4%; with A498 renal, 111%; in the experiment with CCRF-CEM leukemia it was 86.5%; in the experiment on MOLT-4 leukemia, 95.1%.

For `CC1(C)CC(=O)C2=C(C1)Nc1cc3c(cc1C2c1ccc(F)cc1)OCO3` (stereo not drawn), the growth with HT29 colon is 93.2%; in the experiment with SNB-75 CNS it was 77.3%; in the experiment on SNB-19 CNS, 96.5%; in the experiment with U251 CNS it was 90.6%; in the experiment on PC-3 prostate, 93.5%; in the experiment on UACC-62 melanoma, 98.7%. Further, the growth was 99.1% with LOX IMVI melanoma; 92.6% with SK-MEL-28 melanoma; 92.3% in the experiment on EKVX NSCLC; 106% with SN12C renal; 74% in the experiment with UO-31 renal; 98.6% with ACHN renal. For the same compound, the growth with CAKI-1 renal was 96.4%; in the experiment on A498 renal, 82%; in the experiment with CCRF-CEM leukemia it was 86.4%; in the experiment on MOLT-4 leukemia, 83.1%.

Take `CC(C)NCC(O)COc1ccc(CCOCC2CC2)cc1` (stereo not drawn): the growth was 97.9% with HT29 colon; 99.3% in the experiment with SNB-75 CNS; 106% in the experiment with SNB-19 CNS; 99.4% in the experiment on U251 CNS; 80% in the experiment on PC-3 prostate; 95% with SK-MEL-5 melanoma. The growth with UACC-62 melanoma was 110%; with SK-MEL-28 melanoma, 118%; in the experiment with SK-MEL-2 melanoma, 109%; with EKVX NSCLC, 98.4%; in the experiment on SN12C renal it was 96.9%; in the experiment on UO-31 renal it was 76.9%. Besides, the growth was 111% with TK-10 renal; 109% in the experiment with ACHN renal; 99.3% with CAKI-1 renal; 90.7% in the experiment with A498 renal; 93.8% with CCRF-CEM leukemia; 88.3% in the experiment on MOLT-4 leukemia.

As for `Oc1ccc2ccccc2c1C1NN=C(c2ccccc2)S1` (stereo not drawn), the growth was 37.8% in the experiment on HT29 colon; 41.8% in the experiment on SNB-75 CNS; 23.6% in the experiment with SNB-19 CNS; 19.4% in the experiment with U251 CNS; 27.7% in the experiment with PC-3 prostate; 11.6% with SK-MEL-5 melanoma. The growth was 13.8% in the experiment on LOX IMVI melanoma; 23% in the experiment with SK-MEL-28 melanoma; 27.4% in the experiment with EKVX NSCLC; 17.2% in the experiment with SN12C renal; -11.5% (active) in the experiment with UO-31 renal; 49% in the experiment on TK-10 renal. Besides, the growth was 10.9% with ACHN renal, -1.25% (active) in the experiment with CAKI-1 renal, 31.3% in the experiment on A498 renal and 13% in the experiment on MOLT-4 leukemia.

On to `COc1cc(C(F)(F)F)ccc1-c1cc(-c2ccc(F)cc2)n[nH]1`, for which the growth in the experiment on HT29 colon was 92.5%; in the experiment on SNB-75 CNS, 74.4%; with SNB-19 CNS it was 77.9%; with U251 CNS, 80%; in the experiment on PC-3 prostate, 76%; in the experiment with UACC-62 melanoma, 83.9%. For the same compound, the growth is 96.9% with LOX IMVI melanoma; 102% in the experiment with SK-MEL-28 melanoma; 85.2% in the experiment on SN12C renal; 59.6% in the experiment on UO-31 renal; 77% with ACHN renal; 78.4% in the experiment on CAKI-1 renal. In addition, the figures for the growth in the experiment on A498 renal, in the experiment with CCRF-CEM leukemia and in the experiment on MOLT-4 leukemia were 95.1%, 89.8% and 91.2%, respectively.

As for `Cc1ccc(S(=O)(=O)c2ccc3[nH]c(=O)[nH]c(=O)c3c2)cc1`, the growth was 107% in the experiment with HT29 colon; 92.4% in the experiment on SNB-75 CNS; 94.3% in the experiment with SNB-19 CNS; 95.1% in the experiment on U251 CNS; 86.2% with PC-3 prostate; 103% in the experiment on SK-MEL-5 melanoma. Further, the growth is 92.9% with UACC-62 melanoma; 101% in the experiment with LOX IMVI melanoma; 114% in the experiment with SK-MEL-28 melanoma; 100% in the experiment on SK-MEL-2 melanoma; 122% in the experiment on EKVX NSCLC; 97.7% in the experiment with SN12C renal. Moreover, the growth in the experiment on UO-31 renal was 96.1%; in the experiment on TK-10 renal, 93.8%; in the experiment with ACHN renal, 109%; in the experiment with CAKI-1 renal it was 97.1%; in the experiment on A498 renal, 102%; in the experiment with CCRF-CEM leukemia, 91.4%. Besides, the growth in the experiment with MOLT-4 leukemia is 94.6%.

For `C(=C\c1ccccc1)/CN1CCN(C(c2ccccc2)c2ccccc2)CC1`, the growth was 83.1% with HT29 colon; 85.4% with SNB-75 CNS; 96.3% with SNB-19 CNS; 77.5% in the experiment on PC-3 prostate; 95.5% in the experiment on SK-MEL-5 melanoma; 96.9% in the experiment on UACC-62 melanoma. The growth in the experiment on LOX IMVI melanoma was 99.7%; in the experiment on SK-MEL-28 melanoma it was 91.9%; in the experiment with UO-31 renal, 70.5%; with TK-10 renal it was 110%; in the experiment on ACHN renal it was 95.1%; with A498 renal, 69.5%. The growth was 94.4% in the experiment with CCRF-CEM leukemia and 90.2% in the experiment on MOLT-4 leukemia.
